From PubChem BioAssay AID1159580 (chemical genetic matrix, 2015)
The whole screen tested about 5,500 compounds, of which about 2,000 (36%) were called active. Inconclusive results (about 18%) are left out. Rule as the data show it: active = normalized growth mostly below about 0.91 (no sharp cut-off); inconclusive = no clear call, values can overlap the other calls; inactive = mostly above about 0.92. The list shows a part of the results.

Assay: chemical genetic growth profiling, strain panel (AID 1159580);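 also: tested at 20 µM; growth read once vehicle control cultures reached saturation at 30 °C; 1 = growth at the plate median or of vehicle wells; lower values mean less growth of the strain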
Conditions: S. cerevisiae deletion strains, growth OD

Measured: normalized growth

CC(C)NCC(O)c1ccc(NS(C)(=O)=O)cc1 (stereo unspecified)
inactive: locus YAL040C, strain CLN3, active compounds read low 1.01 | locus YCL061C, strain MRC1 (second series), active compounds read low 1 | locus YDR363W, strain ESC2, active compounds read low 0.973 | locus YER002W, strain NOP16, active compounds read low 1 | locus YGR078C, strain PAC10, active compounds read low 1.01 | locus YJR075W, strain HOC1, active compounds read low 0.986 | locus YMR263W, strain SAP30, active compounds read low 1 | locus YMR307W, strain GAS1, active compounds read low 1.02 | locus YNL153C, strain GIM3, active compounds read low 1.04 | locus YNL175C, strain NOP13, active compounds read low 1 | locus YNL197C, strain WHI3, active compounds read low 1.01 | locus YNL224C, strain SQS1, active compounds read low 1 | locus YNL322C, strain KRE1, active compounds read low 0.985 | locus YOR083W, strain WHI5 (second series), active compounds read low 1 | locus YPL055C, strain LGE1, active compounds read low 0.977 | locus YPL241C, strain CIN2, active compounds read low 0.999
